# Results: PubChem BioAssay (NCATS)
# Values joined by “and” are separate entries in the source; they are usually repeats but may differ in a detail not shown here. Equal values may be shown once. Unmarked numbers belong to inactive results. Records with an inconclusive call do not appear. More than one record can exist for a structure, and the calls need not agree. Active and inactive are the calls of the source. The call rests on the fitted dose curve; in most records, active means well fitted curve in the direction sought with a large enough effect; inconclusive means small, poorly fitted or top-dose-only effect, or another doubt; inactive means no such curve, though single readings can be large or run the other way.
# Molecular target: Hexokinase-4 (Homo sapiens) + Glucokinase regulatory protein (Homo sapiens) (UniProt P35557+Q14397)
# Sequence (P35557 whole entry, looked up): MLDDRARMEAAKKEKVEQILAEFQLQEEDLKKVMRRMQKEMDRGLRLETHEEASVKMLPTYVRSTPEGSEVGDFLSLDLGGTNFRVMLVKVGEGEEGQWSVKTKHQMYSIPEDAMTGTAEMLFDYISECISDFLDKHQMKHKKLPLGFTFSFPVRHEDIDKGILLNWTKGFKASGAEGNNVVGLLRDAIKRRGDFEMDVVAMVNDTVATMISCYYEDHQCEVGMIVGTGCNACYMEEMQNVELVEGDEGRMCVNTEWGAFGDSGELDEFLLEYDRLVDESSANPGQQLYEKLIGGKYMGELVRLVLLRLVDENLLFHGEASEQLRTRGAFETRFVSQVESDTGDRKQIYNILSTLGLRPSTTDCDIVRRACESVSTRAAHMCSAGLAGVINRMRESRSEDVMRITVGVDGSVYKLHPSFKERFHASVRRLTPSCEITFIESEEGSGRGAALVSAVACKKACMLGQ
# Sequence (Q14397 whole entry, looked up): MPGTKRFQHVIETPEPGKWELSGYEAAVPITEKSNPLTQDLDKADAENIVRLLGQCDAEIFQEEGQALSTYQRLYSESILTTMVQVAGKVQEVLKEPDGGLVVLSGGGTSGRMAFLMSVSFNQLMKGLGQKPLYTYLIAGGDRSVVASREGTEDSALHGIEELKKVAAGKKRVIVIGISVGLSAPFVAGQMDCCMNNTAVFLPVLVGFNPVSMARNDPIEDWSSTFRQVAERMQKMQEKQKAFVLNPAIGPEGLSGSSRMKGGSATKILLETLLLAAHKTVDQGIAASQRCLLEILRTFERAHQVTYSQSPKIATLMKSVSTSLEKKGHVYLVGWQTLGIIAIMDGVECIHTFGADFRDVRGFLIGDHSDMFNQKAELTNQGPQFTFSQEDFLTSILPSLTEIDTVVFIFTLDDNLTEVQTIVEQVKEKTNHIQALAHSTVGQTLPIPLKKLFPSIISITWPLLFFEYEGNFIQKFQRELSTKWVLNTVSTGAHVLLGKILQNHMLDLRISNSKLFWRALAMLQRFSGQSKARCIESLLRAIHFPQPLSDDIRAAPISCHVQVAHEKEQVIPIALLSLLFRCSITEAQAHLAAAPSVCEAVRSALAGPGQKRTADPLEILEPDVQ
# Assay: qHTS assay for inhibitors of recombinant human GCK-GKRP interaction: HTRF assay (AID 743207);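 further: 0% = DMSO with GCK present and -100% = DMSO wells lacking GCK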
# Settings: recombinant GCK-GKRP HTRF binding, 60 min, with sorbitol-6-phosphate; series mostly up to 57.5 µM; activity change, negative = inhibition: at the top concentration
# In short: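 HTRF read-out (ex 320 nm; 615/665 nm emission) after 60 min RT equilibration of 5 nM GST-GCK, 5 nM FLAG-GKRP, 2 uM S6P, compound and anti-FLAG/anti-GST detection antibodies; signal normalized between DMSO wells with and without GCK.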
Compound,"activity change, negative = inhibition [%]",outcome
NC1CCN(c2cccc(Cl)n2)CC1,1.77,–
CC(C)C(=O)c1c(C(C)C)nn2ccccc12,-2.75,–
CC(C)(C)[C@]1(O)CCN2C[C@H]3c4ccccc4CCc4cccc(c43)[C@@H]2C1,–,inactive
CCCCCCCCCCCCCCCC(=O)NCCO,-1.54,–
Cc1cc(N)c2ccccc2[n+]1CCCCCCCCCC[n+]1c(C)cc(N)c2ccccc21,-10.5,–
CCCn1cnc2c1c(=O)n(CCCCC(C)=O)c(=O)n2C,-9.71,–
CC[C@H]1CN2CCc3cc(OC)c(OC)cc3[C@@H]2C[C@@H]1C[C@H]1NCCc2cc(OC)c(OC)cc21,-10.9,–
CN(C)CC[C@@H](c1ccc(Cl)cc1)c1ccccn1,2.17,–
CCN(CC)CCCC(C)Nc1c2ccc(Cl)cc2nc2ccc(OC)cc12 (stereo not given),13.9,–
CNCCCC1c2ccccc2C=Cc2ccccc21,-5.44,–
CSc1ccc2c(c1)N(CCC1CCCCN1C)c1ccccc1S2 (stereo not given),-1.38,–
CC(C)(C)c1onc(OCP(=O)(O)O)c1CC(N)C(=O)O (stereo not given),–,inactive
C[C@](N)(Cc1ccc(O)cc1)C(=O)O,13,–
CCN(CC)CCNC(=O)c1cc(Cl)c(N)cc1OC,3.09,–
CCN(CC)C(C)CN1c2ccccc2Sc2ccccc21 (stereo not given),-3.45,–
CC1=C(CC(=O)O)c2cc(F)ccc2/C1=C\c1ccc(S(C)(=O)=O)cc1,14.9,–
O=C1N=C(O)CN1/N=C/c1ccc(-c2ccc([N+](=O)[O-])cc2)o1,24.4,–
C=Cc1c(C)c2cc3[nH]c(cc4nc(cc5nc(cc1[nH]2)C(C)=C5CCC(=O)O)C(CCC(=O)O)=C4C)c(C)c3C=C,8.29,–

Compound,"activity change, negative = inhibition [%]",outcome
OCCN1CCN(CCCN2c3ccccc3Sc3ccc(Cl)cc32)CC1,-1.79,–
CC(=O)OCC(=O)[C@@]1(O)CC[C@H]2[C@@H]3CCC4=CC(=O)CC[C@]4(C)[C@H]3C(=O)C[C@@]21C,3.42,–
CCN(CC)CCOC(=O)C1(C2CCCCC2)CCCCC1,-3.47,–
CC(CN(C)C)CN1c2ccccc2CCc2ccccc21 (stereo not given),-11.2,–
C#CCN(C)Cc1ccccc1,6.95,–
CNCC(O)c1ccc(O)c(O)c1 (stereo not given),-0.793,–
COCCOC(=O)C1=C(C)NC(C)=C(C(=O)OC/C=C/c2ccccc2)C1c1cccc([N+](=O)[O-])c1 (stereo not given),0.843,–
Nc1ncnc2c1ncn2[C@@H]1O[C@H](CO)[C@@H](O)[C@H]1O,1.3,–
Nc1cc(=O)[nH]c(N)n1,-11,–
CC(C)(C(=O)O)c1ccc(C(O)CCCN2CCC(C(O)(c3ccccc3)c3ccccc3)CC2)cc1 (stereo not given),-3.09,–
N=c1c[n+](N2CCOCC2)[n-]o1,-3,–
CN1CCN(C2Cc3ccccc3Sc3ccc(Cl)cc32)CC1 (stereo not given),-1.36,–
CNCCC(Oc1ccc(C(F)(F)F)cc1)c1ccccc1 (stereo not given),-2.83,–
CC1=C(CC(=O)O)c2cc(F)ccc2/C1=C\c1ccc(S(C)=O)cc1 (stereo not given),-1.26,–
CC(C)NC[C@H](O)c1ccc(O)c(O)c1,–,inactive
NC(N)=NCCC[C@H](N)C(=O)O,9.7,–
CC(C(O)c1ccc(O)cc1)N1CCC(Cc2ccccc2)CC1 (stereo not given),-9.94,–

# Test system: not listed separately
# Assay: qHTS Assay for Identifying Gametocytocidal Compounds (AID 743244); further: potency means the concentration at half of the fitted maximal effect;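 on max response: on the % scale 0 is the no-effect control and ±100 the full control effect; actives lower the fluorescent signal which means gametocytes are killed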
# Settings: P. falciparum 3D7 stage III-V gametocytes, alamarBlue, 72 h; max response: active compounds read low
# In short: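 Stage III–V gametocytes of P. falciparum 3D7 were seeded at 20,000 cells/well onto pre-dispensed compounds. After 72 h, 37 °C, 5% CO2, alamarBlue was added for another 24 h.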
Compound,max response,Potency
NC1CCN(c2cccc(Cl)n2)CC1,1.41% and 17.3%,–
CCCn1cnc2c1c(=O)n(CCCCC(C)=O)c(=O)n2C,-8.62% and 26.7%,–
CN(C)CC[C@@H](c1ccc(Cl)cc1)c1ccccn1,25.3%,26.4 µM (active)
CCN(CC)CCCC(C)Nc1c2ccc(Cl)cc2nc2ccc(OC)cc12 (stereo not given),–,3.16 µM (active) and 1 µM (active)
CSc1ccc2c(c1)N(CCC1CCCCN1C)c1ccccc1S2 (stereo not given),–,2.51 µM (active)
C[C@](N)(Cc1ccc(O)cc1)C(=O)O,18.5% and 8.95%,–
CCN(CC)CCNC(=O)c1cc(Cl)c(N)cc1OC,-1.62%,–
O=C1N=C(O)CN1/N=C/c1ccc(-c2ccc([N+](=O)[O-])cc2)o1,4.07% and 20.9%,–
CCN(CC)CCOC(=O)C1(C2CCCCC2)CCCCC1,0.472% and 32.4%,–
CC(CN(C)C)CN1c2ccccc2CCc2ccccc21 (stereo not given),4.34%,–
C#CCN(C)Cc1ccccc1,14.1% and 13.7%,–
COCCOC(=O)C1=C(C)NC(C)=C(C(=O)OC/C=C/c2ccccc2)C1c1cccc([N+](=O)[O-])c1 (stereo not given),2.31% and 20.4%,–
Nc1ncnc2c1ncn2[C@@H]1O[C@H](CO)[C@@H](O)[C@H]1O,-0.147% and 30.2%,–
Nc1cc(=O)[nH]c(N)n1,-11.1% and 4.42%,–
CC(C)(C(=O)O)c1ccc(C(O)CCCN2CCC(C(O)(c3ccccc3)c3ccccc3)CC2)cc1 (stereo not given),-3.24% and 8.77%,–
N=c1c[n+](N2CCOCC2)[n-]o1,8.18%,–
CC(C)NC[C@H](O)c1ccc(O)c(O)c1,-9.19% and 21.1%,–
NC(N)=NCCC[C@H](N)C(=O)O,-1.84% and -1.95%,–
CC(C(O)c1ccc(O)cc1)N1CCC(Cc2ccccc2)CC1 (stereo not given),–,2.82 µM (active)
